Test results taken from PubChem BioAssay.
Activity calls are given as the source filed them. The rule behind the calls is not given here.

Experiment: Cy5 fluorescence quenching or enhancement artefacts, artefact control for HCV NS3 helicase inhibitor project, biochemical, LOPAC1280 (AID 687037)
Conditions: Cy5-DNA-NS3h complex fluorescence interference counterscreen
In the case of `CN(C)CC[C@@H](c1ccc(Br)cc1)c1ccccn1`, the fluorescence ratio (interference) is reported as 1 (inactive).
In the case of `CCN(CC)CCNC(=O)c1ccc(NC(C)=O)cc1`, the fluorescence ratio (interference) is reported as 1 (inactive).
For `CC(C(=O)O)c1ccc(CC2CCCC2=O)cc1` (stereo not drawn), the fluorescence ratio (interference) was 1 (inactive).
With `Cc1cn([C@H]2C=C[C@@H](CO)O2)c(=O)[nH]c1=O` the fluorescence ratio (interference) was 1 (inactive).
In the case of `C[C@H](NC(CCc1ccccc1)C(=O)O)C(=O)N1CCC[C@H]1C(=O)O` (stereo partly drawn), the fluorescence ratio (interference) is reported as 1 (inactive).
For `CCOC(=O)c1ncn2c1CN(C)C(=O)c1cc(F)ccc1-2`, the fluorescence ratio (interference) was 1 (inactive).
With `CC(=O)[C@]1(O)Cc2c(O)c3c(c(O)c2[C@@H](O[C@H]2C[C@H](N)[C@H](O)[C@H](C)O2)C1)C(=O)c1ccccc1C3=O` the fluorescence ratio (interference) was 0.8 (active).
With `C=CCc1ccccc1OCC(O)CNC(C)C` (stereo not drawn) the fluorescence ratio (interference) was 1 (inactive).
With `Cc1[nH]c(=O)c(C#N)cc1-c1ccncc1` the fluorescence ratio (interference) was 1 (inactive).
With `Nc1c2c(nc3ccccc13)CCCC2O` (stereo not drawn) the fluorescence ratio (interference) was 1 (inactive).
With `Nc1nc2c(ncn2COC(CO)CO)c(=O)[nH]1` the fluorescence ratio (interference) was 1 (inactive).
For `CCN1CCC[C@H]1CNC(=O)c1c(O)c(Cl)cc(Cl)c1OC`, the fluorescence ratio (interference) was 1 (inactive).
For `Cc1cccc(C)c1NC(=O)C(C)N` (stereo not drawn), the fluorescence ratio (interference) was 1 (inactive).
In the case of `Nc1nnc(-c2cccc(Cl)c2Cl)c(N)n1`, the fluorescence ratio (interference) is reported as 1 (inactive).
With `NNc1nncc2ccccc12` the fluorescence ratio (interference) was 1 (inactive).
With `CCN1CCCC1CNC(=O)c1cc(S(=O)(=O)CC)c(N)cc1OC` (stereo not drawn) the fluorescence ratio (interference) was 0.9 (inactive).
In the case of `C=Cc1c(C)c2cc3[nH]c(cc4nc(cc5nc(cc1[nH]2)C(C)=C5CCC(=O)O)C(CCC(=O)O)=C4C)c(C)c3C=C`, the fluorescence ratio (interference) is reported as 2 (active).
With `Clc1ccc2nsnc2c1NC1=NCCN1` the fluorescence ratio (interference) was 1 (inactive).
